# HepG2 viability: qHTS for Inhibitors of TGF-b: Cytotox Counterscreen; HepG2 CAGA-GFP viability, ATP luminescence, 18 h; Potency, µM (highest dose often 46.1 µM), inactives show at the highest dose activity change, negative = cytotoxicity, most hits filed as cytotoxic; 0.76% of 410,000 active
#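 HepG2 CAGA-GFP cells (1000/well, DMEM with 1% FBS) received compound, then TGF-beta at 500 pg/mL final, and were incubated 18 hours at 37 degrees C. Viability was read by CellTiter-Glo luminescence. Media-only wells were set as complete cell-killing and DMSO as no toxicity.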
# TGFb SMAD3 inh: qHTS for Inhibitors of TGF-b | 1.2% of 410,000 active | Potency, µM (titrated, usually from 46.1 µM), for inactives: at the top dose activity, negative = inhibition, actives largely listed as inhibitors | HepG2 CAGA-GFP TGF-b/SMAD3 reporter, GFP fluorescence, 18 h; TGF-beta stimulated, 500 pg/mL final | AID 588855, 2011; further: on the % scale 0 is the no-effect control and ±100 the full control effect; nearly all actives have a fitted effect of over 65% in size
#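 Using HEPG2 CAGA-GFP reporter cells at 1000 cells/well, we pinned test compounds, stimulated with recombinant TGF-beta (500 pg/mL final) and measured total well GFP after 18 h.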
# KB-3-1 tox: qHTS assay for MDR1-selective chemotherapeutics: Primary screen using the parental adenocarcinoma cell KB-3-1. AID 1347075, 2019. KB-3-1 viability, CellTiter-Glo ATP luminescence, 72 h. 1.4% of 400,000 active. Potency, µM (top dose mostly 46.1 µM), hits mostly cytotoxic; further: on the % scale 0 is the no-effect control and ±100 the full control effect; nearly all actives have a fitted effect of over 60% in size
#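 Cytotoxicity measured as CellTiter-Glo luminescence after 72 h at 37 C. Compound titrations were pinned onto drug-naive KB-3-1 parental adenocarcinoma cells grown in DMEM with 10% FBS, and normalized data fitted to concentration-response curves.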
# S2 tox: Viability Counterscreen for Primary qHTS for Inhibitors of ATXN expression; S2 cells (HEK-293 line with an ATXN2-luciferase reporter) viability, CellTiter-Fluor protease fluorescence, 24 h; Potency, µM (top dose mostly 56.7 µM), usual class: cytotoxic; 0.49% of 400,000 active; further: nearly all actives have a fitted effect of over 40% in size
# KB-V1 cytotox: qHTS assay for MDR1-selective chemotherapeutics: Primary screen using the drug-selected MDR subline cells KB-V1; KB-V1 MDR cells viability, CellTiter-Glo, 72 h; Potency, µM (series often up to 46.1 µM), usual class: cytotoxic; 3.4% of 400,000 active; AID 1347076, 2019; further: on the % scale 0 is the no-effect control and ±100 the full control effect; nearly all actives have a fitted effect of over 60% in size
#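 Cytotoxicity toward P-gp-expressing KB-V1 cells was determined as loss of CellTiter-Glo luminescence after 72 h at 37 degrees C. Compounds were tested in quantitative HTS format across a concentration range, with curves fitted to normalized data.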
# ATXN2 expr inh: Primary qHTS for Inhibitors of ATXN expression | HEK-293 ATXN2-luciferase reporter, luminescence, 24 h | Potency, µM (series often up to 57 µM), inactives show at the top dose activity change, negative = inhibition, usual class: inhibitors | 0.72% of 360,000 active | AID 1745845, 2022; further: on the % scale 0 is the no-effect control and ±100 the full control effect; nearly all actives have a fitted effect of over 55% in size
#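 ATXN2-luciferase reporter cells (luciferase flanked by upstream and downstream ATXN2 gene portions) were treated 24 h at 37 °C with compounds at up to 57 uM. SteadyGlo luminescence gave expression; GF-AFC fluorescence gave viability.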
# The depositor's hits bear a star; i = inactive; ? = inconclusive; . = no result shown. Only some compounds are listed: those with a hit (about 5.9% of all), similar ones and a draw of the others. The call rests on the fitted dose curve; in most records, active means well fitted curve in the direction sought with a large enough effect; inconclusive means small, poorly fitted or top-dose-only effect, or another doubt; inactive means no such curve, though single readings can be large; an effect the other way counts as inactive or inconclusive. Potency means the concentration at half of the fitted maximal effect.
SMILES,HepG2 viability,TGFb SMAD3 inh,KB-3-1 tox,S2 tox,KB-V1 cytotox,ATXN2 expr inh
Cc1ccc(NC(=O)CCNC(=O)c2ccc(Br)cc2)cc1S(=O)(=O)N1CCCCCC1,3.4%,?,?,i,20.6µM*,-30.9%
Nc1nc2ccccc2cc1C(=O)NCc1ccc(Cl)cc1Cl,.,.,?,?,i,?
Cc1ccc(C(=O)N/C(=C\c2cccs2)C(=O)NC2CCCCC2)cc1,-5.2%,0.8%,i,i,18.4µM*,-14.6%
Cc1ccc(CN2CCCn3nc(C(=O)NCCc4cccc(C)c4)cc3C2=O)cc1,-3.3%,-6.0%,?,i,i,12.3%
CCn1cc(C(=O)NCCCO)c(=O)c2cc(F)c(N3CCN(C)CC3)cc21,3.9%,-9.9%,i,i,i,.
CCOc1ccc(OCc2cccc(C(=O)N3CCCCCC3)c2)cc1,-1.4%,-14.5%,i,i,?,.
CC(=O)c1ccc(Nc2nc(-c3sc(C)nc3C)cs2)cc1,-11.3%,-2.6%,?,?,11.6µM*,.
COc1cccc(-c2nc(C(=O)NCCCN3CCOCC3)cc3c2[nH]c2ccccc23)c1,-45.1%,?,i,?,18.4µM*,?
COc1cc(NC(=O)Cn2c(=O)n(Cc3ccccc3OC)c(=O)c3cccnc32)cc(OC)c1,-13.8%,9.0%,i,i,i,-9.7%
CCC1CCCCN1CCCNC(=O)c1ccc2c(c1)N(Cc1ccccc1F)C(=O)c1ccccc1S2(=O)=O (stereo not given),-64.2%,11.2µM*,?,i,i,?
CCOC(=O)c1ccc(S(=O)(=O)Nc2ccccc2-c2nnn(CC)n2)cc1,0.7%,-5.3%,i,i,16.4µM*,-8.6%
Cc1ccc(Sc2c(C=O)c3ccccc3n2C)cc1,-13.8%,?,23.1µM*,i,?,-15.9%
CCNC(=O)c1cc(NC(=O)COC)cc2nc(-c3ccncc3)n(C)c12,.,.,.,i,.,.
CN(CCO)C(=O)c1cn(C2CCCN(Cc3ccc(C(F)(F)F)cc3)C2)nn1 (stereo not given),.,.,.,i,.,.
NC(CCc1ccccc1)c1csc(NC(=O)NCCc2ccccc2)n1 (stereo not given),-78.7%,?,?,i,?,-26.7%
COc1cccc(-c2nnc(SCC(=O)N(C(C)C)C(C)C)o2)c1,-23.4%,0.0%,i,i,18.4µM*,30.3%
CC1=Nc2cc(C(=O)NCCN3CCOCC3)ccc2Sc2c(C)ccc(C)c21,-62.1%,15.8µM*,14.6µM*,i,18.4µM*,.
Cc1cccc(NC(=O)CSc2nc(C)c(CC(=O)c3ccc(Br)cc3)c(C)c2C#N)c1C,5.5%,?,?,?,?,?
NC(=O)c1cccc(Nc2nc(C(N)CCc3ccccc3)cs2)n1 (stereo not given),-38.0%,4.9%,i,i,i,-8.5%
COc1ccc(NC(=O)c2cc(S(=O)(=O)N3CCCC3)c[nH]2)cc1,2.51µM*,?,i,i,?,8.4%
CC(C)CCn1cnc2c(NCc3ccccc3)ncnc21,-23.6%,20.8%,i,i,16.4µM*,43.9%
CC(=O)OCCCNc1cc(Sc2ccc(C)cc2)c2nonc2c1[N+](=O)[O-],-26.7%,-5.1%,?,?,i,-61.9%
COc1cccc(N/C(SCc2ccccc2C)=C(/C#N)C(=O)NCc2cccs2)c1,5.3%,-8.3%,i,i,5.17µM*,2.4%
CCCOC(=O)C1=C(C)CS[C@@H]2[C@H](NC(=O)COc3ccccc3)C(=O)N12,-1.3%,-10.0%,i,.,i,.
O=[N+]([O-])c1c(Nc2ccccc2O)cc(Cl)c2nonc12,10µM*,3.98µM*,?,12.6µM*,?,12.6µM*

# Source: PubChem BioAssay
